Only some compounds are listed: those with a hit (about 17% of all), similar ones and a draw of the others.
DT40 TDP1 no CPT – qHTS for Inhibitors of human tyrosyl-DNA phosphodiesterase 1 (TDP1): qHTS in cells in absence of CPT. DT40 Tdp1-/- hTDP1 cells, no CPT, ATP luminescence, 48 h. 420,000 compounds, 15% hits. Potency, µM (top dose mostly 46.2 µM), for inactives: at the highest dose activity change, negative = growth inhibition, hits mostly inhibitors. AID 686978, 2013; further: on the % scale 0 is the no-effect control and ±100 the full control effect; nearly all actives have a fitted effect of over 55% in size
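No-CPT arm: Tdp1-/-;hTDP1 DT40 cells (400/well) plus compounds, incubated ≥48 hr at 37 °C. Readout CellTiter-Glo luminescence.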
HepG2 viability – kills HepG2 cells in TGF-b inhibitor counter-screen; HepG2 CAGA-GFP viability, ATP luminescence, 18 h; Potency, µM (titrated, usually from 46.1 µM), for inactives: top-dose activity change, negative = cytotoxicity, actives largely listed as cytotoxic; 410,000 compounds, 0.76% hits; AID 588856
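HepG2 CAGA-GFP cells (1000/well, DMEM with 1% FBS) received compound, then TGF-beta at 500 pg/mL final, and were incubated 18 hours at 37 degrees C. Viability was read by CellTiter-Glo luminescence. Media-only wells were set as complete cell-killing and DMSO as no toxicity.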
DT40 TDP1 CPT – growth inhibition of DT40 Tdp1-/-;hTDP1 cells with camptothecin (screen for TDP1 inhibitors). chicken DT40 Tdp1-/-;hTDP1 cells + 20 nM CPT, ATP luminescence, 48 h. Potency, µM (highest dose often 46.2 µM), for inactives: at the highest dose activity change, negative = growth inhibition, usual class: inhibitors. 420,000 compounds, 12% hits. AID 686979; further: on the % scale 0 is the no-effect control and ±100 the full control effect; nearly all actives have a fitted effect of over 55% in size
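Cell growth measured by CellTiter-Glo luminescence after a minimum 48 h, 37 C compound exposure with 20 nM CPT in Tdp1-knockout DT40 cells stably expressing hTDP1, seeded 400/well; qHTS titration format.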
ATXN2 expr inh – inhibitors of ATXN2 expression | HEK-293 ATXN2-luciferase reporter, luminescence, 24 h | Potency, µM (highest dose often 57 µM), inactives show top-dose activity change, negative = inhibition, most hits filed as inhibitors | 360,000 compounds, 0.72% hits | AID 1745845; further: on the % scale 0 is the no-effect control and ±100 the full control effect; nearly all actives have a fitted effect of over 55% in size
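ATXN2-luciferase reporter cells (luciferase flanked by upstream and downstream ATXN2 gene portions) were treated 24 h at 37 °C with compounds at up to 57 uM. SteadyGlo luminescence gave expression; GF-AFC fluorescence gave viability.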
TGFb inhibitor – TGF-b pathway inhibition. HepG2 CAGA-GFP TGF-b/SMAD3 reporter, GFP fluorescence, 18 h; TGF-beta stimulated, 500 pg/mL final. Potency, µM (highest dose often 46.1 µM), for inactives: top-dose activity, negative = inhibition, usual class: inhibitors. 410,000 compounds, 1.2% hits; further: on the % scale 0 is the no-effect control and ±100 the full control effect; nearly all actives have a fitted effect of over 65% in size
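HEPG2 CAGA-GFP, 1000 cells/well; 2 h settle, 37 C; cpd via pin tool; TGF-b 500 pg/mL final; 18 h, 37 C; GFP imaging ex488/em500-530; %Activity normalised to -TGF-b and +DMSO controls; CRC fit, curve class.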
S2 tox – reduces viability in counter-screen for ATXN expression inhibitors. S2 cells (HEK-293 line with an ATXN2-luciferase reporter) viability, CellTiter-Fluor protease fluorescence, 24 h. Potency, µM (top dose mostly 56.7 µM), most hits filed as cytotoxic. 400,000 compounds, 0.49% hits. AID 651635; further: nearly all actives have a fitted effect of over 40% in size
The depositor's hits bear a star. The call rests on the fitted dose curve; in most records, active means well fitted curve in the direction sought with a large enough effect; inconclusive means small, poorly fitted or top-dose-only effect, or another doubt; inactive means no such curve, though single readings can be large; an effect the other way counts as inactive or inconclusive. Potency means the concentration at half of the fitted maximal effect.

Screening O=C(CCC(=O)N1CCN(c2cccc(Cl)c2)CC1)c1cccs1 returned DT40 TDP1 no CPT 18µM*, HepG2 viability 4%, DT40 TDP1 CPT inconclusive, ATXN2 expr inh -27%, TGFb inhibitor 10% and S2 tox inactive.
CCN(c1ccccc1)S(=O)(=O)c1cccc(C(=O)NCc2ccncc2)c1 was read as DT40 TDP1 no CPT inconclusive, HepG2 viability 5%, DT40 TDP1 CPT -25%, ATXN2 expr inh -7%, TGFb inhibitor 7% and S2 tox inactive.
`CCCCN(C(=O)C1CC(=O)N(CCc2ccc(OC)c(OC)c2)C1)c1c(N)n(CC(C)C)c(=O)[nH]c1=O` (stereo unspecified) gave DT40 TDP1 no CPT 13%, HepG2 viability -10%, DT40 TDP1 CPT -4%, ATXN2 expr inh 6%, TGFb inhibitor -2% and S2 tox inactive.
For Nn1c(SCC(=O)NC2CCCCC2)nnc1-c1ccco1 the results were DT40 TDP1 no CPT 8%, HepG2 viability -5%, DT40 TDP1 CPT 4%, TGFb inhibitor -7% and S2 tox inactive.
`CCOc1ccc(N(CC(=O)NCCSCc2ccco2)S(=O)(=O)c2ccc(F)cc2)cc1` gave DT40 TDP1 no CPT 21µM*, HepG2 viability 0%, DT40 TDP1 CPT inconclusive, ATXN2 expr inh -3%, TGFb inhibitor -7% and S2 tox inactive.
O=C(O)COc1ccccc1C(Nc1cccnc1)c1cc(Cl)c2cccnc2c1O (stereo unspecified) was read as DT40 TDP1 no CPT 10%, HepG2 viability -12%, DT40 TDP1 CPT 6%, ATXN2 expr inh 1%, TGFb inhibitor -9% and S2 tox inactive.
`Cc1c(Nc2cc(Cl)c3nonc3c2[N+](=O)[O-])c(=O)n(-c2ccccc2)n1C` gave DT40 TDP1 no CPT 2.1µM*, HepG2 viability -84%, DT40 TDP1 CPT 1.3µM*, ATXN2 expr inh inconclusive, TGFb inhibitor inconclusive and S2 tox 28µM*.
For CCOC(=O)c1sc(=S)n(-c2ccccc2OC)c1N the results were DT40 TDP1 no CPT 23µM*, HepG2 viability -3%, DT40 TDP1 CPT inconclusive, ATXN2 expr inh 2%, TGFb inhibitor -19% and S2 tox inactive.
`O=C(OCCN1CCCC1)C1(c2ccccc2)CCCC1` gave DT40 TDP1 no CPT -6%, HepG2 viability 11%, DT40 TDP1 CPT -24%, ATXN2 expr inh 1%, TGFb inhibitor -6% and S2 tox inactive.
`COc1ccc2c(c1)CCc1cnc(-n3ncc(C(=O)N(C)CC4CCCN(C)C4)c3C)nc1-2` (stereo unspecified) gave DT40 TDP1 no CPT -10%, DT40 TDP1 CPT -11% and S2 tox inactive.
For Cc1ccc(NC(=O)C2CCCN2C(=O)OC(C)(C)C)cc1C (stereo unspecified) the results were DT40 TDP1 no CPT 8%, HepG2 viability -20%, DT40 TDP1 CPT -18%, ATXN2 expr inh 0%, TGFb inhibitor 2% and S2 tox inactive.
For COc1cc(C(=O)OCCCN(C)C)cc(OC)c1OC the results were DT40 TDP1 no CPT -15%, HepG2 viability 0%, DT40 TDP1 CPT 21%, ATXN2 expr inh -5%, TGFb inhibitor -2% and S2 tox inactive.
Screening CCCCn1nc(C(=O)N2CCN(S(=O)(=O)c3ccccc3)CC2)c2ccccc2c1=O returned DT40 TDP1 no CPT 15µM*, HepG2 viability 40%, DT40 TDP1 CPT inconclusive, ATXN2 expr inh 2%, TGFb inhibitor 0% and S2 tox inactive.
For CC(=O)N1c2ccc(S(=O)(=O)NCC3CCC(C(=O)Nc4cc(C)ccc4C)CC3)cc2CC1C (stereo unspecified) the results were DT40 TDP1 no CPT 18µM*, HepG2 viability -35%, DT40 TDP1 CPT 23µM* and TGFb inhibitor -30%.
For Cc1oc2ncnc(N3CCCCC3)c2c1C(=O)Nc1cccc(F)c1 the results were DT40 TDP1 no CPT inconclusive, HepG2 viability -30%, DT40 TDP1 CPT inconclusive and TGFb inhibitor -19%.
Screening COc1ccc(C(=O)Nc2ccc(S(=O)(=O)N3CCCC3)cc2)cc1 returned DT40 TDP1 no CPT -29%, HepG2 viability -10%, DT40 TDP1 CPT -14%, ATXN2 expr inh -22%, TGFb inhibitor -19% and S2 tox inactive.
Screening OCC1OC(n2cnc3c(NCCc4ccccc4)ncnc32)C(O)C1O (stereo unspecified) returned DT40 TDP1 no CPT -11%, HepG2 viability -42%, DT40 TDP1 CPT 6%, ATXN2 expr inh 35%, TGFb inhibitor -17% and S2 tox inactive.
Screening C[C@@H](C(=O)NC1CCCC1)N1C(=O)N2CCc3c([nH]c4ccccc34)[C@@]2(C)C1=O returned DT40 TDP1 no CPT inconclusive, HepG2 viability -10%, DT40 TDP1 CPT 21µM*, ATXN2 expr inh -8%, TGFb inhibitor -15% and S2 tox inactive.
For O=C1/C(=C/c2ccccc2)CN(C(=O)CCN2CCOCC2)C/C1=C\c1ccccc1 the results were DT40 TDP1 no CPT 1.8µM*, HepG2 viability 16µM*, DT40 TDP1 CPT 1.6µM*, ATXN2 expr inh 27µM*, TGFb inhibitor 2.2µM* and S2 tox 21µM*.
`COc1cc(CC2COC(c3ccc(O)c(OC)c3)C2COC(C)=O)ccc1O` (stereo unspecified) gave DT40 TDP1 no CPT -19%, HepG2 viability -26%, DT40 TDP1 CPT -26%, ATXN2 expr inh -2%, TGFb inhibitor 10% and S2 tox inactive.
`COc1ccccc1CNc1nc(NCCOc2ccccc2Cl)c2sccc2n1` gave DT40 TDP1 no CPT 12µM*, HepG2 viability -64%, DT40 TDP1 CPT 10µM*, ATXN2 expr inh inconclusive, TGFb inhibitor inconclusive and S2 tox inconclusive.
`CCOC(=O)c1c(-c2ccc(-c3ccccc3)cc2)csc1NC(=O)c1cccc(N2C(=O)CCC2=O)c1` gave DT40 TDP1 no CPT 6.5µM*, HepG2 viability 12%, DT40 TDP1 CPT 8.2µM*, ATXN2 expr inh inconclusive, TGFb inhibitor 0% and S2 tox inactive.
`COc1ccc(C#Cc2cnc3c(c2)C(=O)N([C@@H](C)CO)C[C@@H](C)[C@@H](CN(C)CC2CCOCC2)O3)cc1` gave DT40 TDP1 no CPT 21µM*, HepG2 viability 1%, DT40 TDP1 CPT 18µM*, ATXN2 expr inh -16%, TGFb inhibitor 0% and S2 tox inactive.
`CC(=O)Nc1ccc(Oc2ccc(NC(C)=O)c(NC(C)=O)c2)cc1` gave DT40 TDP1 no CPT -1%, HepG2 viability 6%, DT40 TDP1 CPT 1%, TGFb inhibitor -2% and S2 tox inactive.

Screens deposited in PubChem by National Center for Advancing Translational Sciences (NCATS).
